Source: PubChem
Only some compounds are listed: those with a hit (about 19% of all), similar ones and a draw of the others.
MCF10A rerep – A quantitative high throughput screen for small molecules that induce DNA re-replication in MCF 10a normal breast cells | MCF 10A DNA re-replication, Hoechst nuclear intensity, 48 h | Potency, µM (highest dose often 46.1 µM), without a hit: at the top dose activity, positive = re-replication, most hits filed as activators | 2.9% of 350,000 active; further: potency means the concentration at half of the fitted maximal effect; % of control where 0% means no effect; nearly all actives have a fitted effect of over 50% in size
TDP1 cell noCPT – qHTS for Inhibitors of human tyrosyl-DNA phosphodiesterase 1 (TDP1): qHTS in cells in absence of CPT. DT40 Tdp1-/- hTDP1 cells, no CPT, ATP luminescence, 48 h. Potency, µM (series often up to 46.2 µM), for the others: top-dose activity change, negative = growth inhibition, most hits filed as inhibitors. 15% of 420,000 active. AID 686978, 2013; further: potency means the concentration at half of the fitted maximal effect; on the % scale 0 is the no-effect control and ±100 the full control effect; nearly all actives have a fitted effect of over 55% in size
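No-CPT arm: Tdp1-/-;hTDP1 DT40 cells (400/well) plus compounds, incubated ≥48 hr at 37 °C. Readout CellTiter-Glo luminescence.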
SW480 rereplic – A quantitative high throughput screen for small molecules that induce DNA re-replication in SW480 colon adenocarcinoma cells; SW480 DNA re-replication, Hoechst DNA content imaging, 48 h; 1.8% of 340,000 active; Potency, µM (highest dose often 46.1 µM), for the others: at the top dose re-replication activation, usual class: activators; further: potency means the concentration at half of the fitted maximal effect; % of control where 0% means no effect; nearly all actives have a fitted effect of over 55% in size
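Hoechst fluorescence of nuclei (405 nm excitation, 500-530 nm emission) measured by plate-scanning imager after 48 hr compound exposure at 37 C; re-replication scored as increased number of nuclei with elevated intensity.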
DT40 TDP1 CPT – qHTS for Inhibitors of human tyrosyl-DNA phosphodiesterase 1 (TDP1): qHTS in cells in presence of CPT; chicken DT40 Tdp1-/-;hTDP1 cells + 20 nM CPT, ATP luminescence, 48 h; Potency, µM (titrated, usually from 46.2 µM), inactives show at the highest dose activity change, negative = growth inhibition, hits mostly inhibitors; 12% of 420,000 active; AID 686979, 2013; further: potency means the concentration at half of the fitted maximal effect; on the % scale 0 is the no-effect control and ±100 the full control effect; nearly all actives have a fitted effect of over 55% in size
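Chicken DT40 Tdp1-/- cells stably complemented with human TDP1 were seeded at 400 cells/well in medium containing 20 nM camptothecin, exposed to pin-transferred compounds, and grown at 37 °C for at least 48 hr. Viability was read as ATP luminescence.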
Chronic BCR inh – qHTS Assay to Find Inhibitors of Chronic Active B-Cell Receptor Signaling; ABC-DLBCL IkBa-CBG/CBR reporter, luminescence ratio, 4 h; Potency, µM (top dose mostly 46.1 µM), for the others: top-dose activity change, negative = inhibition, hits mostly inhibitors; 0.05% of 340,000 active; AID 493014, 2011; active means well fitted inhibition curve with a large enough effect in the signal ratio, with a control signal flat, not every such curve was filed as active; inconclusive means small, poorly fitted or top-dose-only effect, or effect the other way, or a change in a side signal; the % refers to the signal ratio;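 further: potency means the concentration at half of the fitted maximal effect; plate controls were basal doxycycline-induced cells for no effect and cells given 10 µM MG132 for full effect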
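Concentration-response series (up to 46 uM) were applied to TMD8 dual-reporter cells for 4 h at 37C with doxycycline. Green/red ratio, after filter-overlap correction, defined %Activity; red signal alone was normalised to basal cells and zero luminescence.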
IL1B secr inh – qHTS for Inhibitors of Inflammasome Signaling: IL-1-beta AlphaLISA Primary Screen; activity change, % at 57.5 µM; 4.7% of 360,000 active; AID 743279, 2014; THP-1 LPS/ATP IL-1B secretion, AlphaLISA, 16 h; stronger effect = lower value; in the data active means activity change below about -50%; inconclusive means mostly about -30% to -49%; further: on the % scale 0 is the no-effect control and ±100 the full control effect
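Secreted IL-1B measured by AlphaLISA bead assay after 16 h compound exposure of THP-1 cells; compounds (final up to 57.5 uM) added 1 h before LPS (250 ng/mL) and ATP (1.25 mM) stimulation; lower signal means less secretion.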
Starred values were filed as active, the others as inactive; i = inactive; ? = inconclusive; . = no result given; [ ] = remark or other dose. Unless noted, the call rests on the fitted dose curve; in most records, active means well fitted curve in the direction sought with a large enough effect; inconclusive means small, poorly fitted or top-dose-only effect, or another doubt; inactive means no such curve, though single readings can be large; an effect the other way counts as inactive or inconclusive.

SMILES	MCF10A rerep	TDP1 cell noCPT	SW480 rereplic	DT40 TDP1 CPT	Chronic BCR inh	IL1B secr inh
CCCS(=O)(=O)N1CC(=O)N(c2ccc(Cl)cc2C)C(C)(C(=O)NC2CCCC2)C1 (stereo unspecified)	.	-7%	.	-20%	.	.
O=C1C(=C(c2ccccc2)N2CCOCC2)Cc2ccccc21	.	0.82µM*	.	1.2µM*	.	-104*
Cc1cc(=O)[nH]c2c1c(C)nn2C1CCCCC1	6.5µM*	-7%	8.2µM*	-3%	-17%	4
O=C(NCCN1C(=O)S/C(=C\c2cccc(Cl)c2Cl)C1=O)C1=COCCO1	2.6µM*	2.6µM*	?	1.5µM*	-24%	i
COc1cc(-c2noc(-c3ccc(NCc4ccco4)c([N+](=O)[O-])c3)n2)cc(OC)c1OC	.	7.3µM*	.	12µM*	.	.
Cc1ccc2nc(Cl)c(/C=N/n3c(C)nnc3C)cc2c1	6%	21µM*	0%	?	?	28
CC1(C)CC(=O)C(C(C2=C(O)CC(C)(C)CC2=O)c2ccc([N+](=O)[O-])cc2)C(=O)C1 (stereo unspecified)	-3%	-16%	1%	?	17%	14
Cn1c(C(=O)N2CCN(c3ccccc3)CC2)cc2cc(Cl)ccc21	-9%	-2%	-10%	-20%	5%	36
COCCN(CC(=O)Nc1cccc(C)c1C)C(=O)c1cc(-c2ccncc2)nc2ccccc12	-2%	?	-21%	?	-3%	-22
O=C(NCC1CCOCC1)c1ccc(-c2ccc(F)c(F)c2)c2ccoc12	.	10µM*	.	12µM*	.	-92*
O=C(Nc1nnc(-c2ccccc2SCc2ccccc2)s1)Nc1ccccc1F	2%	?	3.7µM*	?	?	60
CCN(CC)S(=O)(=O)c1ccc(N2CCOCC2)c(NC(=O)Cc2ccccc2F)c1	15%	15µM*	-3%	-27%	-2%	-3
CCCCCCCCC(=O)NC(NC(=S)N1CCOCC1)C(Cl)(Cl)Cl (stereo unspecified)	-2%	15µM*	4%	?	-4%	-7
CCCCC(=O)NC(=S)Nc1cccc(NC(=O)CC)c1	0%	-21%	1%	-17%	-9%	-14
COc1cc(C(=O)NCC2CCCO2)ccc1OCc1ccc(Cl)cc1Cl (stereo unspecified)	16%	?	-31%	?	?	-86*
Cc1ccc(-c2nc(SC(C)C(=O)c3c(N)n(C)c(=O)n(C)c3=O)n[nH]2)cc1 (stereo unspecified)	15%	23µM*	2%	?	4%	28
Cc1c(C(=O)N(C)C)sc2c1c(=O)n(-c1ccc(Cl)c(Cl)c1)c(=O)n2CC(=O)Nc1ccc(Br)cc1F	.	.	.	.	-10%	.
CCCC(=O)Nc1ccc2c(c1)c1ccccc1n2CC	21µM*	?	?	?	?	-1
Cc1nn(C(C)C(=O)NC(C)CCc2ccccc2)c(=O)c2cc3occc3n12 (stereo unspecified)	-1%	-9%	-29%	-25%	0%	20
Cc1ccccc1C(=O)Nc1cccc(-c2nc3cccnc3s2)c1	.	18µM*	.	?	.	.
CCOC(=O)[C@]12CCCC=C1N(Cc1ccc3c(c1)OCO3)C(=O)[C@H](CC(=O)NCCC(C)C)C2	.	?	.	?	.	-5
COc1ccc(-c2ccc(OC)c([C@H]3[C@@H]4C=CCC[C@@]4(C)C(=O)N3Cc3ccccc3)c2)cc1OC	?	?	?	?	?	0
CC(C)c1ccccc1OCCCCCNCCO	?	?	1%	?	?	-54*
Fc1ccc(-n2ncc3c(NCCCc4ccccc4)ncnc32)cc1	.	?	.	?	27%	.
CCCN(CCC)S(=O)(=O)c1ccc(N2CCCC2=O)c([N+](=O)[O-])c1	1%	-2%	-5%	?	-3%	2
SMILES	MCF10A rerep	TDP1 cell noCPT	SW480 rereplic	DT40 TDP1 CPT	Chronic BCR inh	IL1B secr inh
COc1ccc(-n2c(CNc3ccc(C)cc3)nnc2SCC(=O)Nc2nc(-c3ccccc3)cs2)cc1	15µM*	10µM*	?	5.6µM*	-5%	40
CCOc1ccc2ccc(OCC)c(/C=N/n3cnnc3)c2c1	8%	?	-5%	0%	-1%	-73*
Cc1cc(C)cc(CSc2ccc(S(=O)(=O)N3CCCC3)cn2)c1	15%	?	-6%	?	4%	13
O=C(CSc1nc2ccccc2o1)N1c2ccccc2Sc2ccc(C(F)(F)F)cc21	-2%	21µM*	3%	?	5%	-1
Cc1ccc(C)c(NC(=S)/C(=C(\[O-])c2ccc(Cl)s2)[n+]2ccccc2)c1	0.65µM*	-14%	-10%	-18%	-7%	43
COC(=O)C1=CN(CCCN2CCCC2=O)C=C(C(=O)OC)C1c1ccccc1C(F)(F)F	13µM*	?	18µM*	-27%	?	0
COc1cc(-c2coc3c(C(=O)NCc4ccncc4)cccc23)ccc1O	.	-91%	.	-99%	.	-67*
COc1ccc(CNC(=O)c2cn(Cc3ccccc3F)c(=O)s2)cc1	.	?	.	?	.	-12
Cc1ccc(/C=N/NC(=O)c2c[nH]c3ccccc23)o1	2%	-17%	-5%	-26%	?	-4
CC(C)(C)C1CCC2(CC1)C(C#N)=C(SCC(=O)Nc1ccccc1)NC(=O)C2C#N (stereo unspecified)	9.2µM*	?	?	16µM*	?	-13
CC(C)C(=O)N1CCN(c2ccc(NC(=O)c3cccs3)cc2Cl)CC1	4%	13µM*	-27%	23µM*	?	-83*
[O-][n+]1cccc2ncc3cscc3c21	12%	9%	-7%	-2%	0%	10
O=C(Nc1ccc2c(c1)OCCO2)C1c2ccccc2OCC(=O)N1CCCN1CCOCC1 (stereo unspecified)	.	-16%	.	-8%	.	47
CC(CCO)Nc1nc2c(c(=O)n(C)c(=O)n2C)n1Cc1cccc(Br)c1 (stereo unspecified)	8%	21µM*	-1%	12µM*	1%	28
COc1cccc(-c2oc3c(c2-c2ccc(OC)nc2)C(O)CCC3)c1 (stereo unspecified)	.	?	.	-20%	.	-11
